Screens: PubChem, Broad Institute
CD40 NFkB inh: CD40 pathway inhibition in BL2 cells | BL2 NF-kB luciferase reporter, CD40L-induced, 4 h | inhibition, % at 10 µM | 83,000 tested, 0.94% active | AID 1053188;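 active = mean inhibition of at least 50% with a set share of replicates also reaching that level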;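 also: 0% = neutral control wells and 100% = IKK inhibitor VII at 50 µM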
* hit, by the source's call; [ ] = remark or other dose. Shown is part of a subset that was picked to be rich in hits.

C[C@H](NC(=O)N(C)C[C@@H]1OCc2ccccc2-c2ccccc2C(=O)N([C@@H](C)CO)C[C@H]1C)c1ccccc1 was read as CD40 NFkB inh -12.8[25 µM].
For Cc1ccc(S(=O)(=O)N[C@H]2CC[C@@H](CC(=O)NCc3ccncn3)O[C@H]2CO)cc1 the results were CD40 NFkB inh -7.9[25 µM].
For CCN(CC)S(=O)(=O)c1cccc(C(=O)N/N=C2\CC(=O)CC(C)(C)C2)c1 the results were CD40 NFkB inh 7.9.
For N#C[C@@H]1N[C@@H](CO)[C@H]1c1ccc(C#CC2CCCC2)cc1 the results were CD40 NFkB inh -2.6.
O=C(Nc1ccccc1F)N1CCCCN2[C@H](C1)[C@@H](c1ccc(/C=C/c3ccccc3)cc1)[C@@H]2CO was read as CD40 NFkB inh -2.3[25 µM].
`N#C[C@H]1[C@@H](c2ccc(C#CC3CC3)cc2)[C@@H](CO)N1C(=O)c1cccc(F)c1` gave CD40 NFkB inh 2.0.
For C[C@H]1CN(C)C(=O)c2cccnc2O[C@H]1CN(C)C the results were CD40 NFkB inh 15.7.
Screening CC[n+]1c(/C=C(/C)SC)sc2ccccc21 returned CD40 NFkB inh 26.0.
For CC(=NNC(=S)N1CC2CCC(CC2)C1)c1cnccn1 the results were CD40 NFkB inh 26.1.
For CO[C@@H]1CC[C@@H]2CCN(C)C(=O)CCCN(C)C(=O)c3cc(C#N)ccc3OC[C@H]1O2 the results were CD40 NFkB inh -2.6[25 µM].
Screening O=C(C1CCCC1)N1CC(=O)N2[C@H](CO)[C@H](c3ccc(C#CCc4ccccc4)cc3)[C@H]2C1 returned CD40 NFkB inh 66.0*.
For CCCC#Cc1cnc2c(c1)C(=O)N([C@H](C)CO)C[C@H](C)[C@H](CN(C)C(=O)Nc1cc(F)ccc1F)O2 the results were CD40 NFkB inh -9.9[25 µM].
`CCOC(=O)c1[nH]c(=S)n(-c2ccccc2)c1C(=O)OCC` gave CD40 NFkB inh 21.8.
For COc1cccc(NC(=O)C[C@@H]2CC[C@@H]3[C@H](COc4ccc(NC(=O)C5CCC5)cc4C(=O)N3C)O2)c1 the results were CD40 NFkB inh 15.9.
CCOC(=O)Cn1cnc2sc3c(c2c1=O)CCC3 was read as CD40 NFkB inh 55.8*.
For CC[C@@H]1C/C=C\C[C@H](C(C)C)NC(=O)CCC(=O)N1 the results were CD40 NFkB inh -2.0[25 µM].
Screening C[C@@H](NC(=O)C[C@H]1C[C@@H]2c3cc(NC(=O)c4ccc5c(c4)OCO5)ccc3O[C@@H]2[C@H](CO)O1)c1ccccc1 returned CD40 NFkB inh -10.5[25 µM].
For CCc1nnc(NC(=O)c2cc3c(s2)CCCCC3)s1 the results were CD40 NFkB inh -58.7.
`Cc1ccc(S(=O)(=O)N[C@@H]2CC[C@@H](CCNC(=O)C3CCCC3)O[C@@H]2CO)cc1` gave CD40 NFkB inh -5.8.
Screening CC(=O)c1ccc(-c2cnc3c(NC=O)cc(-c4ccc(N5CCN(C)CC5)cc4)cn23)cc1 returned CD40 NFkB inh -24.6.
COC(=O)c1nn(-c2ccc(-c3ccccc3)cc2)cc1O was read as CD40 NFkB inh 70.5*.
For COc1ccc(C=C(C(=O)c2ccccc2)C(=O)c2ccccc2)cc1 the results were CD40 NFkB inh -98.6.
Screening Cn1cnc(CCNC(=O)C[C@H]2CC[C@@H]3[C@H](COC[C@@H](O)CN3C(=O)Nc3ccc(C(F)(F)F)cc3)O2)c1 returned CD40 NFkB inh 21.1[25 µM].
N#C[C@H]1[C@H](c2ccc(C#CC3CCCCC3)cc2)[C@@H](CO)N1C(=O)Nc1ccc(F)cc1 was read as CD40 NFkB inh 63.4*[25 µM].
O=C(C(=Cc1ccccc1)CN1CCCCC1)c1ccccc1 was read as CD40 NFkB inh 73.5*.
For CCCn1c(NC(=O)c2cccc(S(=O)(=O)N3CCCC3)c2)nc2ccccc21 the results were CD40 NFkB inh 89.6*.
`O=C1c2sc3nc4ccccc4n3c2C(=O)N1c1ccccc1Cl` gave CD40 NFkB inh 51.6*.
`COc1ccccc1NC(=S)NN=C(C)c1ccccn1` gave CD40 NFkB inh 90.3*.
C[C@H](NC(=O)C[C@H]1C[C@@H]2c3cc(NC(=O)Nc4ccc(C(F)(F)F)cc4)ccc3O[C@@H]2[C@H](CO)O1)c1ccccc1 was read as CD40 NFkB inh 7.0[25 µM].
`N#C[C@H]1[C@@H](c2ccccc2-c2ccccc2F)[C@H](CO)N1C(=O)C1CCOCC1` gave CD40 NFkB inh -10.2[25 µM].
`O=C(c1cccc(F)c1)N1CC2(C1)[C@H](c1ccccc1)[C@@H](CO)N2C(=O)C1CCCCC1` gave CD40 NFkB inh 15.7[25 µM].
Screening O=C(Nc1ccc(Cl)c(Cl)c1)N[C@H]1CC[C@@H](CCn2cc(C3CCCC3)nn2)O[C@H]1CO returned CD40 NFkB inh -2.5.
For CCCn1c(=O)c2ccccc2n2c(SCCOc3ccccc3)nnc12 the results were CD40 NFkB inh -3.0.
